AmpC inh no detg: blocks E. coli AmpC beta-lactamase in detergent-free assay; AmpC nitrocefin hydrolysis, absorbance 480 nm, 0.0001% Triton; P00811; Potency, µM (series often up to 57.1 µM), actives largely listed as inhibitors; actives 0.52% (n = 330,000); further: nearly all actives have a fitted effect of over 20% in size
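20 mM phosphate pH 7.0 + 0.01% (detergent screen) or 0.0001% Triton X-100; 5.3 nM AmpC reagent; cpd preinc 15 min RT; nitrocefin (800 uM stock) to start; A480 q20 s × 4 min; Activity was normalised to no-enzyme and no-compound control wells.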
SARS PLP yeast: SARS-CoV PLP inhibition in yeast. actives 0.19% (n = 330,000). AID 485353. Potency, µM (highest dose often 32.9 µM), actives largely listed as activators. S. cerevisiae expressing SARS-CoV PLpro, growth rescue; calls by dose curve; further: nearly all actives have a fitted effect of over 55% in size
AmpC inh detg: blocks E. coli AmpC beta-lactamase in detergent assay; actives 0.041% (n = 370,000); AmpC hydrolysis of nitrocefin, absorbance 480 nm, 0.01% Triton; P00811; Potency, µM (top dose mostly 114 µM), usual class: inhibitors; further: nearly all actives have a fitted effect of over 25% in size
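AmpC (5.3 nM in the dispensed reagent) in 20 mM phosphate pH 7.0 with 0.01% (detergent screen) or 0.0001% Triton X-100 was preincubated with compounds for 15 min at room temperature. Nitrocefin was then added from an 800 uM solution, and hydrolysis was followed at 480 nm.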
Giardia FBPA inh: blocks Giardia fructose-bisphosphate aldolase activity; A8B2U2; purified Giardia FBPA; Potency, µM (doses to about 59.6 µM), usual class: inhibitors; actives 0.71% (n = 290,000); further: nearly all actives have a fitted effect of over 55% in size
Target sequence (A8B2U2 whole entry, looked up): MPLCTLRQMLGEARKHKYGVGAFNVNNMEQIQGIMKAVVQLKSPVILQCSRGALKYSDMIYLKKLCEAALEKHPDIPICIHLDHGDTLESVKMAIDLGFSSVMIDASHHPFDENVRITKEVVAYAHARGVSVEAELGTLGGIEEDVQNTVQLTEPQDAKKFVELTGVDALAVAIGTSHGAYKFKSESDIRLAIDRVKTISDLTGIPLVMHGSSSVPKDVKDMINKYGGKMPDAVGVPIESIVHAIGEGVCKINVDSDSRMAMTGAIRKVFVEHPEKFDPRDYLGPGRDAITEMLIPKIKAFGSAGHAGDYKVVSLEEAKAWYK
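40 nM FBPA preincubated 10 min at RT with compound (up to 57.5 uM final), then substrate plus GAPDH/TPI/NAD/arsenate coupling and diaphorase/resazurin added. Fluorescence read after 20 min at RT, 525/598 nm.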
Of the large screens only hits and unclear results are named; the others gave an inactive call. Shown are actives, neighbours in structure and some others; about 1.1% of the full set was active somewhere. Unless noted, the call rests on the fitted dose curve; in most records, active means well fitted curve in the direction sought with a large enough effect; inconclusive means small, poorly fitted or top-dose-only effect, or another doubt; inactive means no such curve, though single readings can be large; an effect the other way counts as inactive or inconclusive.

CC(=O)C1=C(C)OC(N)=C(C#N)C1c1cccc2ccccc12 (configuration not stated)	Giardia FBPA inh 20µM
CC1CCC2C(=O)N(c3ccccc3OC(=O)c3ccccc3)C(=O)C2C1 (configuration not stated)	none
O=C(Cn1c(=O)oc2cc(S(=O)(=O)N3CCCC3)ccc21)NC1CCCc2ccccc21 (configuration not stated)	AmpC inh no detg 10µM, AmpC inh detg inconclusive
O=C1CCCC(=NNC(=O)c2cc3ccccc3cc2O)C1	AmpC inh no detg 31.6µM (no result: AmpC inh detg, Giardia FBPA inh)
CC[C@H](C)[C@H](NC(=O)[C@H](C)NC(=O)CNC(=O)[C@H](CCCN=C(N)N)NC(=O)[C@H](C)NC(=O)[C@H](CC(C)C)NC(=O)[C@H](CCC(=O)O)NC(=O)[C@H](CC(C)C)NC(=O)[C@H](C)NC(=O)[C@@H](N)CCC(=O)O)C(=O)N[C@@H](Cc1ccccc1)C(=O)N[C@@H](CCC(N)=O)C(=O)N[C@@H](C)C(=O)O	none (no result: AmpC inh no detg, SARS PLP yeast, AmpC inh detg)
COc1ccccc1C1CC(=O)Oc2cc(C)c(Cl)cc21 (configuration not stated)	none (no result: AmpC inh detg)
COc1ccc(/C=N/OCC(=O)N=Nc2c(O)[nH]c3ccc(Br)cc23)cc1	AmpC inh no detg 1µM, AmpC inh detg inconclusive
Cc1ccccc1NC(=O)Cn1c(=O)n(CCC(=O)NCc2ccc3c(c2)OCO3)c(=O)c2sccc21	none (no result: AmpC inh no detg, SARS PLP yeast, Giardia FBPA inh)
CCOc1c(Cl)cc(CNc2ccc3[nH]c(=O)[nH]c3c2)cc1OC	none (no result: AmpC inh no detg, SARS PLP yeast, Giardia FBPA inh)
O=C(NCc1ccccc1)[C@]1(C(F)(F)F)C[C@H](CCCO)CCCO1	none (no result: AmpC inh no detg, SARS PLP yeast, AmpC inh detg)
COc1ccc(C)cc1NC(=O)NC1CCCCCCC1	AmpC inh no detg 22.4µM (no result: Giardia FBPA inh)
CCOc1ccc(OCC)c(NC(=O)CN2CCN(CC)CC2)c1	none
CCCCCCCCCCN1CCOCCOCCN(CCCCCCCCCC)CCOCCOCC1	none (no result: AmpC inh no detg, SARS PLP yeast, AmpC inh detg)
CCCCn1c(=O)[nH]c2nc3cc(N)ccc3nc2c1=O	Giardia FBPA inh 0.141µM
CC[C@H](C)[C@H](NC(=O)[C@H](CO)NC(=O)[C@H](C)NC(=O)[C@H](C)NC(=O)[C@H](CCC(N)=O)NC(=O)[C@H](CCCCN)NC(=O)[C@H](CCCN=C(N)N)NC(=O)[C@@H](N)CS)C(=O)N[C@@H](CCCCN)C(=O)N[C@H](C(=O)N[C@@H](C)C(=O)N[C@H](C(=O)N[C@@H](CO)C(=O)O)C(C)C)C(C)C	none (no result: AmpC inh no detg, SARS PLP yeast, AmpC inh detg)
O=[N+]([O-])c1ccc(N/N=C/c2cccc(O)c2O)c(S(=O)(=O)N2CCOCC2)c1	AmpC inh no detg 11µM, Giardia FBPA inh inconclusive
CCCS(=O)(=O)NCCc1sc2nc(-c3ccc(Cl)cc3)nn2c1C	none (no result: AmpC inh no detg, SARS PLP yeast, Giardia FBPA inh)
NCCCC[C@H](NC(=O)[C@H](CS)NC(=O)[C@@H](N)Cc1cnc[nH]1)C(=O)N[C@@H](Cc1ccccc1)C(=O)N[C@@H](Cc1c[nH]c2ccccc12)C(=O)N[C@@H](Cc1c[nH]c2ccccc12)C(=O)O	none (no result: AmpC inh no detg, SARS PLP yeast, AmpC inh detg)
COc1ccc(OC)c(NC(=O)NC2CCCCCCC2)c1	none (no result: Giardia FBPA inh)
CC[C@H](C)[C@H](NC(=O)[C@H](CC(=O)O)NC(=O)[C@H](CC(C)C)NC(=O)[C@H](NC(C)=O)C(c1ccccc1)c1ccccc1)C(=O)N[C@H](C(=O)N[C@@H](Cc1c[nH]c2ccccc12)C(=O)O)[C@@H](C)CC	none (no result: AmpC inh no detg, SARS PLP yeast, AmpC inh detg)
O=C([O-])[C@@H]1[O][Sb+]([O][Sb+]2[O][C@H]([C@H](O)CO)[C@H](O)[C@H](C(=O)[O-])[O]2)[O][C@H]([C@H](O)CO)[C@@H]1O	none (no result: AmpC inh no detg, SARS PLP yeast, AmpC inh detg)
O=c1c(-c2ccccc2)coc2cc(O)cc(O)c12	Giardia FBPA inh 20µM (no result: AmpC inh no detg, SARS PLP yeast, AmpC inh detg)
COc1ccc(S(=O)(=O)c2cnc(SCC(=O)Nc3cc(F)ccc3C)[nH]c2=O)cc1Cl	none (no result: AmpC inh no detg, SARS PLP yeast, Giardia FBPA inh)
CCc1c(CN2CCN(c3cccc(C)c3C)CC2)csc1C	none (no result: AmpC inh no detg, SARS PLP yeast, Giardia FBPA inh)
COC(=O)c1ccc(-c2noc(CN(C)CCC3CCCCO3)n2)cc1 (configuration not stated)	AmpC inh detg inconclusive, Giardia FBPA inh 17.7µM
CCCCc1nc2c(c3c1C[C@H](C)OC3)CN(S(=O)(=O)c1ccc(C#N)cc1)CC2	none (no result: AmpC inh no detg, SARS PLP yeast, AmpC inh detg)
Fc1cccc(NC(=S)NC2CCCCCCC2)c1	AmpC inh no detg 13µM (no result: Giardia FBPA inh)
COc1ccccc1Nc1nnc(SCC(=O)Nc2nc(-c3ccc(F)cc3)cs2)s1	AmpC inh no detg 15.8µM

Source: PubChem (National Center for Advancing Translational Sciences (NCATS))
